Measured values published in the supplement of paper PMC7380943.
± gives the standard deviation of the averaged measurements.

How the values were obtained:
[1] = tested on: CLZ3 (HCA2 human fibroblast dual HR-NHEJ reporter); assay: NHEJ repair efficiency (GFP+ cells) relative to control (log10 fold); higher = more non-homologous end joining; conditions: 5 µM; doxycycline 0.5 ug/mL
[2] = tested on: CLZ3 (HCA2 human fibroblast dual HR-NHEJ reporter); assay: HR repair efficiency (tdTomato+ cells) relative to control (log10 fold); higher = more homologous recombination; conditions: 5 µM; doxycycline 0.5 ug/mL
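For HR repair efficiency (tdTomato+ cells) relative to control in this document: compound given one day before doxycycline, which switches on I-SceI endonuclease expression to create double-strand breaks within the integrated reporter.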
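For NHEJ repair efficiency (GFP+ cells) relative to control in this document: compound given one day ahead of doxycycline, which switches on I-SceI endonuclease to cut the chromosomally integrated reporter and create DSBs.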

SMILES | NHEJ repair efficiency (log10) [1] | HR repair efficiency (log10) [2]
CCN1C[C@]2(COC)CC[C@H](O)C34C1C([C@H](OC)[C@@H]32)[C@]1(O)[C@@H]2[C@H]4CC([C@@H](OC)[C@@H]1O)[C@@H]2O [Fuziline] | 0.0177 | 0.0271
CNCC(O)c1ccc(O)cc1 (stereo not drawn) [Synephrine] | 0.0915 | 0.108
CCN1C[C@]2(C)CC[C@H](OC)[C@@]34C1[C@]1(OCO[C@@]15C[C@H](OC)[C@H]1C[C@]3(O)[C@@H]5[C@H]1OC)[C@@H](OC(C)=O)[C@H]24 [Deltaline] | -0.125 | -0.263
COc1cccc2c1cc([N+](=O)[O-])c1c(C(=O)O)cc3c(c12)OCO3 [Aristolochic acid A] | 0.203 | 0.0578
CCN1C[C@@]2(COC)[C@H]3[C@@H](OC)[C@H]4C1[C@]3([C@@H](OC)C[C@H]2OC(C)=O)[C@@H]1C[C@@]2(O)[C@H](OC(=O)c3ccccc3)[C@@H]1[C@]4(OC(C)=O)[C@@H](O)[C@@H]2OC [Acetylaconitine] | -0.0797 | -0.0667
CCN1C[C@]2(COC)CC[C@H](OC)[C@]34C1[C@H]([C@H](OC)[C@H]23)[C@@]1(O)C[C@H](OC)[C@H]2C[C@@H]4[C@@H]1[C@H]2O [Chasmanine] | 0.0232 | -0.00256
COC(=O)C1=CCCN(C)C1 [Arecoline] | 0.0763 | 0.183
Oc1cc(O)cc(/C=C/c2ccc(O)cc2O)c1 [Oxy-Resveratrol] | 0.00144 | -0.164
O=c1cccc2n1CC1CC2CN2CCCCC12 (stereo not drawn) [Thermopsine] | 0.0072 | -0.25
COc1cc2c3c(c1OC)-c1ccccc1C[C@H]3N(C)CC2 [Nuciferine] | 0.114 | 0.137
CC(C)c1ccc2c(c1O)CC[C@H]1C3=C(CC[C@]21C)C(=O)OC3 [Triptophenolide] | -0.142 ± 0.096 | -0.108 ± 0.2
C[C@H]1CC[C@@H]2N(C1)C[C@H]1[C@@H]3C[C@H]4[C@@H](C[C@H](O)[C@H]5C[C@@H](O)CC[C@@]54C)[C@@H]3CC[C@@H]1[C@]2(C)O [Peimine] | -0.07 | -0.0412
C=C1[C@H]2C[C@@]3([C@@H]1O)[C@@H](CC2=O)[C@]12[C@@H]4C[C@H]3[C@H]1N(CC)C[C@]4(C)CC[C@@H]2O [Songorine] | -0.0383 | 0.115
CCN1C[C@]2(COC)[C@H](O)C[C@H](OC)[C@]34C1[C@H]([C@H](OC)[C@H]23)[C@@]1(OC(C)=O)C[C@H](OC)[C@@]2(O)C[C@@H]4[C@@H]1[C@H]2OC(=O)c1ccc(OC)cc1 [Yunaconitine] | -0.0536 | -0.204
